# “And” between values parts separate entries of the source, which are not always exact repeats. Equal values may be shown once. The whole screen tested about 5,500 compounds, of which about 2,000 (36%) were called active. Roughly 18% stayed inconclusive and do not appear here. This is one part of the list. A number with no mark means an inactive call. Cut-off read from the data, not from the text of the source: active = normalized growth mostly below about 0.91 (no sharp cut-off); inconclusive = no clear call, values can overlap the other calls; inactive = mostly above about 0.92.
# Assay: chemical genetic growth profiling, strain panel (AID 1159580);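 note: tested at 20 µM; growth read once vehicle control cultures reached saturation at 30 °C; 1 = growth at the plate median or of vehicle wells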
# Details: S. cerevisiae deletion strains, growth OD
smiles,measurement,setting,value
C[C@]12CCC3c4ccc(O)cc4CCC3C1CCC2=O (stereo partly drawn),normalized growth,"locus YAL013W, strain DEP1, stronger effect = lower value",0.968
same,normalized growth,"locus YAL021C, strain ccr4, stronger effect = lower value",1
same,normalized growth,"locus YAL026C, strain drs2, stronger effect = lower value",0.993
same,normalized growth,"locus YAL030W, strain snc1, stronger effect = lower value",1.01
same,normalized growth,"locus YBL061C, strain skt5, stronger effect = lower value",0.999
same,normalized growth,"locus YBR009C, strain hhf1, stronger effect = lower value",0.953
same,normalized growth,"locus YBR021W, strain FUR4, stronger effect = lower value",0.875
same,normalized growth,"locus YBR023C, strain chs3, stronger effect = lower value",1.01
same,normalized growth,"locus YBR171W, strain sec66, stronger effect = lower value",0.992
same,normalized growth,"locus YBR229C, strain ROT2, stronger effect = lower value",0.96
same,normalized growth,"locus YBR231C, strain swc5, stronger effect = lower value",0.975
same,normalized growth,"locus YBR279W, strain paf1, stronger effect = lower value",0.988
same,normalized growth,"locus YCL011C, strain gbp2, stronger effect = lower value",1.01
same,normalized growth,"locus YCL016C, strain dcc1, stronger effect = lower value",1.01
same,normalized growth,"locus YCL029C, strain bik1, stronger effect = lower value",0.952
same,normalized growth,"locus YCL061C, strain MRC1, stronger effect = lower value",1.01
same,normalized growth,"locus YCL069W, strain vba3, stronger effect = lower value",1
same,normalized growth,"locus YCR088W, strain abp1, stronger effect = lower value",1.01
same,normalized growth,"locus YDL005C, strain med2, stronger effect = lower value",1.02
same,normalized growth,"locus YDL035C, strain GPR1, stronger effect = lower value",0.87
same,normalized growth,"locus YDL040C, strain nat1, stronger effect = lower value",1.01
same,normalized growth,"locus YDL074C, strain BRE1, stronger effect = lower value",0.766 (active)
same,normalized growth,"locus YDL101C, strain DUN1, stronger effect = lower value",0.987
same,normalized growth,"locus YDL134C, strain PPH21, stronger effect = lower value",0.901
same,normalized growth,"locus YDL185W, strain tfp1, stronger effect = lower value",0.96
same,normalized growth,"locus YDL192W, strain arf1, stronger effect = lower value",0.98
same,normalized growth,"locus YDR001C, strain nth1, stronger effect = lower value",1.02
same,normalized growth,"locus YDR069C, strain doa4, stronger effect = lower value",0.993
same,normalized growth,"locus YDR101C, strain arx1, stronger effect = lower value",0.923
same,normalized growth,"locus YDR137W, strain rgp1, stronger effect = lower value",0.682 (active)
same,normalized growth,"locus YDR159W, strain sac3, stronger effect = lower value",0.959
same,normalized growth,"locus YDR162C, strain NBP2, stronger effect = lower value",0.761 (active)
same,normalized growth,"locus YDR195W, strain ref2",1.26 [resistant] (active)
same,normalized growth,"locus YDR297W, strain sur2, stronger effect = lower value",1.01
same,normalized growth,"locus YDR318W, strain mcm21, stronger effect = lower value",0.967
same,normalized growth,"locus YDR334W, strain swr1, stronger effect = lower value",1.02
same,normalized growth,"locus YDR335W, strain msn5, stronger effect = lower value",0.998
same,normalized growth,"locus YDR388W, stronger effect = lower value",0.987
same,normalized growth,"locus YDR392W, strain spt3, stronger effect = lower value",0.625 (active)
same,normalized growth,"locus YDR502C, strain sam2, stronger effect = lower value",0.939
same,normalized growth,"locus YEL003W, strain gim4, stronger effect = lower value",0.942
same,normalized growth,"locus YEL037C, strain rad23, stronger effect = lower value",1.01
same,normalized growth,"locus YEL061C, strain CIN8 (second series), stronger effect = lower value",1
same,normalized growth,"locus YEL061C, strain CIN8, stronger effect = lower value",0.997
same,normalized growth,"locus YER015W, strain faa2, stronger effect = lower value",1.01
same,normalized growth,"locus YER016W, strain bim1, stronger effect = lower value",0.978
same,normalized growth,"locus YER110C, stronger effect = lower value",0.985
same,normalized growth,"locus YER111C, strain swi4, stronger effect = lower value",1.02
same,normalized growth,"locus YER155C, strain BEM2 (second series), stronger effect = lower value",0.905
same,normalized growth,"locus YER155C, strain BEM2, stronger effect = lower value",1
same,normalized growth,"locus YER167W, strain BCK2, stronger effect = lower value",1.03
same,normalized growth,"locus YFR010W, strain ubp6, stronger effect = lower value",1
same,normalized growth,"locus YGL078C, strain dbp3, stronger effect = lower value",0.969
same,normalized growth,"locus YGL086W, strain mad1, stronger effect = lower value",0.959
same,normalized growth,"locus YGL167C, strain pmr1, stronger effect = lower value",1.03
same,normalized growth,"locus YGL173C, strain kem1, stronger effect = lower value",0.963
same,normalized growth,"locus YGL227W, strain vid30, stronger effect = lower value",1.03
same,normalized growth,"locus YGL240W, strain doc1, stronger effect = lower value",0.944
same,normalized growth,"locus YGL248W, strain PDE1, stronger effect = lower value",0.962
same,normalized growth,"locus YGL253W, strain hxk2, stronger effect = lower value",0.951
same,normalized growth,"locus YGR135W, strain pre9, stronger effect = lower value",1.02
same,normalized growth,"locus YGR252W, strain gcn5, stronger effect = lower value",0.874
same,normalized growth,"locus YHR013C, strain ard1, stronger effect = lower value",1.01
same,normalized growth,"locus YHR027C, strain rpn1, stronger effect = lower value",1
same,normalized growth,"locus YHR030C, strain SLT2, stronger effect = lower value",1.01 and 0.986
same,normalized growth,"locus YHR079C, strain IRE1 (second series), stronger effect = lower value",0.992
same,normalized growth,"locus YHR079C, strain IRE1, stronger effect = lower value",0.989
same,normalized growth,"locus YHR094C, strain hxt1, stronger effect = lower value",0.999
same,normalized growth,"locus YHR129C, strain ARP1, stronger effect = lower value",1.01
same,normalized growth,"locus YHR142W, strain chs7, stronger effect = lower value",0.949
same,normalized growth,"locus YHR200W, strain rpn10, stronger effect = lower value",0.984
same,normalized growth,"locus YIL066C, strain RNR3, stronger effect = lower value",0.982
same,normalized growth,"locus YIL073C, strain SPO22, stronger effect = lower value",0.94
same,normalized growth,"locus YIL125W, strain kgd1, stronger effect = lower value",0.986
same,normalized growth,"locus YIR030C, strain dcg1, stronger effect = lower value",1.02
same,normalized growth,"locus YJL092W, strain hpr5, stronger effect = lower value",1.02
same,normalized growth,"locus YJL095W, strain BCK1 (second series), stronger effect = lower value",1.01
same,normalized growth,"locus YJL095W, strain BCK1, stronger effect = lower value",0.919 and 0.992
same,normalized growth,"locus YJL115W, strain asf1, stronger effect = lower value",1.02
same,normalized growth,"locus YJL129C, strain trk1, stronger effect = lower value",1.03
same,normalized growth,"locus YJL134W, strain LCB3, stronger effect = lower value",0.992
same,normalized growth,"locus YJL154C, strain vps35, stronger effect = lower value",1.02
same,normalized growth,"locus YJL164C, strain tpk1, stronger effect = lower value",0.957
same,normalized growth,"locus YJL166W, strain qcr8, stronger effect = lower value",0.987
same,normalized growth,"locus YJL168C, strain set2, stronger effect = lower value",1
same,normalized growth,"locus YJL187C, strain SWE1 (second series), stronger effect = lower value",0.969
same,normalized growth,"locus YJL187C, strain SWE1, stronger effect = lower value",1.01
same,normalized growth,"locus YJR043C, strain POL32, stronger effect = lower value",0.937

# Source: PubChem BioAssay AID1159580 (chemical genetic matrix, 2015)
